{"source": "PubChem BioAssay AID1259422", "about": "(The Scripps Research Institute Molecular Screening Center, 2018)", "note": "Hit rate of the full screen: of about 640,000 compounds, about 9,300 (1.5%) were called active. Only a selection was taken, and actives are over-represented in it overall. Values without a mark were called inactive. Cut-off read from the data, not from the text of the source: active = inhibition above about 32%; inactive = the rest."}
{"assay": "TEAD-YAP interaction inhibition, primary screen, TEAD-YAP interaction inhibitor project, luminescence, HEK-TIYL cells (AID 1259422);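 note: 0% = median of test compound wells and 100% = reference inhibitor wells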", "details": "TEAD-Gal4/YAP UAS-luciferase luminescence, at 9.12 µM, active compounds read high"}
{"smiles": "CN[C@@H]1C[C@H]2O[C@@](C)([C@@H]1OC)n1c3ccccc3c3c4c(c5c6ccccc6n2c5c31)C(=O)NC4", "inhibition": "102% (active)"}
{"smiles": "CCOc1ccc(C(Nc2ccccc2)P2(=S)OCC(C)(C)CO2)cc1", "note": "(stereo not given)", "inhibition": "5.04%"}
{"smiles": "Cc1ccc2nc(NC(=O)c3c(O)c4c(n(Cc5ccco5)c3=O)CCCC4)sc2c1", "inhibition": "-4.37%"}
{"smiles": "CN(C)P(=O)(c1cccc(C(=O)O)c1)N(C)C", "inhibition": "-4.89%"}
{"smiles": "C=C1C[C@@H](c2ccccc2)N2CCC[C@H]2[C@H]1C", "inhibition": "-6.5%"}
{"smiles": "CCOC(=O)C1=C(N)Oc2n[nH]c(C)c2C12C(=O)Nc1ccc(Br)cc12", "note": "(stereo not given)", "inhibition": "4.72%"}
{"smiles": "O=C1CC(=O)N(C2CCCCCC2)C(=O)N1", "inhibition": "-0.34%"}
{"smiles": "CCCCOc1ccccc1C1C(C#N)=C(N)Oc2c1c(=O)oc1ccccc21", "note": "(stereo not given)", "inhibition": "-0.47%"}
{"smiles": "COc1cc(CN2CCN(C)CC2)ccc1O", "inhibition": "4.62%"}
{"smiles": "CC1=CC(=Cc2sc3ccccc3[n+]2C)C=C(C)O1", "inhibition": "85.8% (active)"}
{"smiles": "COc1ccc(C(C[N+](=O)[O-])c2c(-c3ccccc3)[nH]c3ccccc23)cc1", "note": "(stereo not given)", "inhibition": "52.6% (active)"}
{"smiles": "CC[n+]1c(/C=C/C=C2\\N(C)c3ccccc3C2(C)C)n(-c2ccccc2)c2ccc(Cl)cc21", "inhibition": "91.8% (active)"}
{"smiles": "CCOc1cc2c(cc1C=C(C#N)C#N)OCO2", "inhibition": "-1.58%"}
{"smiles": "COc1ccc(C=C(C#N)C#N)c(C)c1C", "inhibition": "-13.8%"}
{"smiles": "C=C(C)CN(CC)C(C)Cc1ccc(OC)c(OC)c1", "note": "(stereo not given)", "inhibition": "-4.32%"}
{"smiles": "O=C(c1ccccc1)c1cc(Cl)ccc1N1C(=O)c2ccccc2C1=O", "inhibition": "-3.06%"}
{"smiles": "CCOC(=O)C1C2NC(=S)NC1(C)Oc1cc(OC)ccc12", "note": "(stereo not given)", "inhibition": "0.95%"}
{"smiles": "COc1cc(/C=C2\\C(=O)NC(=O)N(c3ccccc3)C2=O)ccc1O", "inhibition": "11.5%"}
{"smiles": "N#C/C(=C\\c1cc2c(cc1Cl)OCO2)c1nn(CCO)c(N)c1C#N", "inhibition": "-18.8%"}
{"smiles": "C(=N\\N1CCCCC1)/c1c[nH]c2ccccc12", "inhibition": "4.68%"}
{"smiles": "CCCCC[n+]1ccc(-c2cc[n+](CCCCC)cc2)cc1", "inhibition": "56.5% (active)"}
{"smiles": "c1ccc2c(c1)[I+]c1ccccc1-2", "inhibition": "60% (active)"}
{"smiles": "Cc1[nH]c2c(F)cccc2c1CCN", "inhibition": "1.82%"}
{"smiles": "O=C1NC(=S)NC(=O)C1=Cc1ccc(-c2ccccc2)o1", "inhibition": "1.36%"}
{"smiles": "c1ccc2c(CCNC3CC4CCC3C4)c[nH]c2c1", "note": "(stereo not given)", "inhibition": "-1.36%"}
{"smiles": "Cc1ccc(NC(=O)C2C3c4ccccc4C(c4ccccc43)C2C(=O)O)cc1", "note": "(stereo not given)", "inhibition": "-0.29%"}
{"smiles": "C[C@@H]1C[C@H]2CC[C@H](O2)[C@H](C)C(=O)O[C@@H](C)C[C@@H]2CC[C@@H](O2)[C@@H](C)C(=O)O[C@H](C)C[C@H]2CC[C@H](O2)[C@H](C)C(=O)O[C@@H](C)C[C@@H]2CC[C@@H](O2)[C@@H](C)C(=O)O1", "inhibition": "94.6% (active)"}
{"smiles": "CCC(=O)C1=C(C)OC(N)=C(C(=O)OC)C12C(=O)Nc1ccccc12", "note": "(stereo not given)", "inhibition": "3.18%"}
{"smiles": "N#Cc1ccc(NC(=O)COC(=O)CCC2CCCC2)cc1Cl", "inhibition": "0.25%"}
{"smiles": "CCCCCCOc1ccc(C=C2C(=O)NC(=S)NC2=O)cc1", "inhibition": "13%"}
{"smiles": "Cc1cc2c(cc1Br)NC(=O)C2(c1c(O)n(C)c(=O)n(C)c1=O)C(C#N)C#N", "note": "(stereo not given)", "inhibition": "-14.6%"}
{"smiles": "COc1ccc(-n2c(-c3ccccc3)nc3ccccc3c2=O)cc1", "inhibition": "1.69%"}
{"smiles": "COc1ccc2c(c1)c(C(=O)N1CCN(C)CC1)c(C)n2C", "inhibition": "-6.79%"}
{"smiles": "O=C(Cc1ccc(F)cc1)N(Cc1ccco1)C1CCN(Cc2ccncc2)CC1", "inhibition": "-7.86%"}
{"smiles": "CC(=O)Nc1cc([N+](=O)[O-])ccc1N1CCN(C)CC1", "inhibition": "-2.87%"}
